Experimental data as given in PubChem BioAssay (NCI).
Values joined by “and” are separate entries in the source; they are usually repeats but may differ in a detail not shown here. Identical values can stand only once. About 83,000 compounds went through this panel and 20% of them were active in at least one assay; those are over-represented in the sample as a whole.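 Each cell line was grown in a 96-well plate and treated with one concentration of compound for 48 hours. Values below 10 were considered active.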 Active and inactive are the calls of the source.

What follows are compounds tested on UACC-62 melanoma (assay: NCI-60 one-dose screen, 48 h (100 = growth as untreated, 0 = no growth, -100 = all killed)). Settings: 10 µM.
Method: Growth inhibition of the UACC-62 human tumor cell line is measured as a screen for anti-cancer activity. Cells are grown in 96 well plates and exposed to the test compound for 48 hours. Compounds are tested at a single concentration, which is 10^-5 M for most compounds. The reported endpoint is percent growth (GI% or GIPRCNT), where numbers from 0 - 100% represent growth inhibition, and numbers from -100% - 0 represent cell death. For example, a value of 40 represents 60% growth inhibition. A value of 0 means no net growth occurred over the course of the experiment. A value of -40 indicates 40% of cells at the beginning of the experiment died by the end of the experiment. A value of -100 means all cells are dead at the end of the experiment.
NCI-60 Human Tumor Cell Lines Screen was performed using the standard one-dose NCI protocol, which is described in more detail at https://dtp.cancer.gov/discovery_development/nci-60/default.htm.
Compounds with GIPRCNT values below 10 were considered active. Activity score was based on GIPRCNT using the following formula: […]
Score is 0 for GIPRCNT values of 100 or above, 50 for GIPRCNT values of 0, and 100 for GIPRCNT values of -100.

With `COC(=O)[C@H]1[C@@H](O)[C@@]2(O)c3c(OC)cc(OC)cc3O[C@@]2(c2ccc(OC)cc2)[C@@H]1c1ccccc1` as the compound, how does the growth read?
The growth was -14.9% (active).

With `CN1C(=O)[C@]23SSC1(C)C(=O)N2[C@H]1Nc2ccccc2C1([C@@]12c4ccccc4N[C@@H]1N1C(=O)C4(C)SS[C@]1(C(=O)N4C)[C@H]2O)[C@@H]3O` (some centres undefined) as the compound, how does the growth read?
The growth was -79.2% (active).

With `COC1[C@@H]2C[C@H]3C(C)(C)O[C@@](C/C=C(/C)C(=O)O)(C2=O)[C@]32Oc3c(CC=C(C)C)c4c(c(O)c3C(=O)[C@H]12)C=CC(C)(C)O4` (some centres undefined) as the compound, how does the growth read?
The growth was -70% (active).

Which growth does the source give for `N#Cc1nc(-c2ccccc2)oc1N1CCC(S(=O)(=O)F)CC1` here?
Its growth is 98.1% (inactive).

Which growth does the source give for `CC(=O)O[C@@H]1[C@@H]2O[C@H]2[C@@](C)(O)C(=O)[C@@H](C)C/C=C/[C@H]2[C@@H]3O[C@]3(C)[C@@H](C)C3[C@H](Cc4ccccc4)NC(=O)[C@@]312` (some centres undefined) here?
The growth was 78.8% (inactive).

How did the growth turn out when `C[C@@H]1CCC/C=C/[C@H]2C[C@@H](O)C[C@@H]2[C@@H](O)/C=C/C(=O)O1` was run?
Its growth is 25.9% (inactive).

With `Cc1ccc(CNc2nc3ccc(OC/C(=C/F)CN)cc3o2)cn1` as the compound, how does the growth read?
Its growth is 90.8% (inactive).

With `CC(=O)O[C@@H]1C[C@H]2O[C@@H]3C=C(C)CC[C@]3(C)[C@]1(C)[C@]21CO1` as the compound, how does the growth read?
The growth was 2.75% (active).

`CC1=C2C(=C[C@@](C)(COS(C)(=O)=O)[C@@H]2O)C(=O)[C@](C)(O)C12CC2` was tested. Which growth did it give?
Its growth is -67.1% (active).

`COc1cc2c(cc1OC)[C@@H]1N(CC2)C(=O)c2ccccc2[C@@]1(C)C(=O)O` was tested. Which growth did it give?
The growth was 95.8% (inactive).

Which growth does the source give for `CC1=C[C@H]2O[C@@H]3C[C@H]4OC(=O)/C=C\C=C\[C@H]([C@@H](C)O)OCC/C(C)=C/C(=O)OC[C@@]2(CC1)[C@]4(C)[C@]31CO1` here?
Its growth is -58.6% (active).

With `C/C=C/CC(C)C(O)[C@H](NC(=O)[C@@H]1CCCN1C(=O)C(C)(C)NC(=O)CCCCCCC)C(=O)N[C@@](C)(CC)C(=O)N[C@@H](CCC(N)=O)C(=O)N[C@H](CCC(N)=O)C(=O)NC(C)(C)C(=O)NC(C)(C)C(=O)N[C@@H](CCC(N)=O)C(=O)N[C@H](CC(C)C)C(=O)N[C@H](CO)CC(C)C` (some centres undefined) as the compound, how does the growth read?
The growth was 103% (inactive) and 19.2% (inactive).

For `NC1CCc2cc(O)c(O)cc2C1` (centres undefined), which growth is on record?
The growth was 99.4% (inactive).

With `CC1=C(CN(O)C(N)=O)C2=C(C)C3(CC3)[C@@](C)(O)C(=O)C2=C1` as the compound, how does the growth read?
The growth was -19.7% (active).

Which growth does the source give for `C/C=C/CC(C)C(O)[C@H](NC(=O)[C@@H]1CCCN1C(=O)C(C)(C)NC(=O)CCCCCCCCC)C(=O)N[C@@](C)(CC)C(=O)N[C@@H](CCC(N)=O)C(=O)N[C@H](CCC(N)=O)C(=O)NC(C)(C)C(=O)N[C@@](C)(CC)C(=O)N[C@@H](CCC(N)=O)C(=O)N[C@H](CC(C)C)C(=O)N[C@H](CO)CC(C)C` (some centres undefined) here?
Its growth is 96% (inactive) and -96.8% (active).

For `N#Cc1c(-n2c(Br)c(Br)c3cc(Br)ccc32)[nH]c2c(Br)cc(Br)cc12`, which growth is on record?
Its growth is -30.8% (active).

How did the growth turn out when `CC1=C2C(=O)[C@](C)(CO)C=C2C(=O)[C@](C)(O)C12CC2` was run?
The growth was 7.31% (active).

For `CN(CCF)/N=N/c1nc[nH]c1C(N)=O`, which growth is on record?
The growth was 31.2% (inactive).

For `COc1cc(OC)c(S(=O)(=O)N(CCCl)CCCl)cc1C(=O)/C=C/c1ccc(Cl)cc1`, which growth is on record?
Its growth is 51.1% (inactive).

With `CCCCCCCCCC(=O)N[C@@](C)(CC)C(=O)N1CCC[C@H]1C(=O)N[C@@H](CC(C)C)C(=O)N[C@@](C)(CC)C(=O)N[C@@H](CCC(N)=O)C(=O)N[C@H](CCC(N)=O)C(=O)NC(C)(C)C(=O)NC(C)(C)C(=O)N[C@@H](CCC(N)=O)C(=O)N[C@H](CC(C)C)C(=O)N[C@H](CO)CC(C)C` as the compound, how does the growth read?
The growth was -90.6% (active) and -99.6% (active).

For `COc1cccc2c1cc([N+](=O)[O-])c1c(C(=O)O)cc3c(c12)OCO3`, which growth is on record?
Its growth is 103% (inactive).

`O=C(CCCc1ccc(N(CCCl)CCCl)cc1)OCc1ccccc1` was tested. Which growth did it give?
Its growth is 77.8% (inactive).

`C/C=C\C(=O)O[C@@H]1CC2O[C@@H]3C=C(C)C(=O)C[C@]3(C)[C@]1(C)[C@]21CO1` was tested. Which growth did it give?
The growth was -27.2% (active).

Which growth does the source give for `CC1=C2C(=C[C@@](C)(COC(=O)c3ccc(S(=O)(=O)F)cc3)[C@@H]2O)C(=O)[C@](C)(O)C12CC2` here?
Its growth is -77.1% (active).

With `CC1=C2C(=C[C@@](C)(COC(=O)c3ccc(S(=O)(=O)F)cc3)[C@@H]2OC(=O)c2ccc(S(=O)(=O)F)cc2)C(=O)[C@](C)(O)C12CC2` as the compound, how does the growth read?
The growth was -38.7% (active).

Which growth does the source give for `CC1=C2C(=C[C@@](C)(C=O)[C@@H]2O)C(=O)[C@](C)(O)C12CC2` here?
The growth was -48.5% (active).

Which growth does the source give for `COc1cc2c(O[C@@H]3OC[C@H](O)[C@H](O)[C@H]3O)c3c(c(-c4ccc5c(c4)OCO5)c2cc1OC)C(=O)OC3` here?
Its growth is 20.8% (inactive).

For `CC1=C[C@H]2O[C@@H]3C[C@H]4OC(=O)/C=C\C=C\[C@H]([C@@H](C)O)OCC[C@@H](C)[C@H](O)C(=O)OC[C@@]2(CC1)[C@]4(C)[C@]31CO1`, which growth is on record?
Its growth is -66.6% (active).

`C=C1[C@@H](C)C2[C@H](Cc3ccccc3)NC(=O)[C@]23[C@H](OC(C)=O)/C=C/[C@@](C)(O)C(=O)[C@@H](C)C/C=C/[C@H]3[C@@H]1O` (some centres undefined) was tested. Which growth did it give?
The growth was 84.5% (inactive).

`C/C=C/CC(C)C(O)[C@H](NC(=O)[C@@H]1CCCN1C(=O)C(C)(C)NC(=O)CCCCCCCCC)C(=O)NC(C)(C)C(=O)N[C@@H](CCC(N)=O)C(=O)N[C@H](CCC(N)=O)C(=O)NC(C)(C)C(=O)NC(C)(C)C(=O)N[C@@H](CCC(N)=O)C(=O)N[C@H](CC(C)C)C(=O)N[C@H](CO)CC(C)C` (some centres undefined) was tested. Which growth did it give?
Its growth is -0.972% (active) and -81.2% (active).

With `CC1=C(CCC=NNC(N)=O)C2=C(C)C3(CC3)[C@@](C)(O)C(=O)C2=C1` as the compound, how does the growth read?
Its growth is -54.9% (active).

With `CC(C)(O)/C=C/C(=O)[C@](C)(O)[C@H]1[C@H](O)C[C@@]2(C)[C@H]3CC=C4[C@@H](C[C@H](O)C(=O)C4(C)C)[C@]3(C)C(=O)C[C@]12C` as the compound, how does the growth read?
The growth was -2.65% (active).

For `CC(C)=CCc1c2c(c(O)c3c1O[C@]14C(=C[C@@H]5C[C@H]1C(C)(C)O[C@@]4(C/C=C(/C)C(=O)O)C5=O)C3=O)C=CC(C)(C)O2`, which growth is on record?
Its growth is -69.4% (active).

For `CCC(C)[C@H]1C(=O)O[C@H](C(C)C)C(=O)N(C)[C@@H](C(C)C)C(=O)O[C@H](C(C)C)C(=O)N(C)[C@@H](C(C)C)C(=O)O[C@H](C(C)C)C(=O)N1C` (some centres undefined), which growth is on record?
The growth was 9.22% (active).

`C/C=C/CC(C)C(O)[C@H](NC(=O)[C@@H]1CCCN1C(=O)C(C)(C)NC(=O)CCCCCCCCC)C(=O)N[C@@](C)(CC)C(=O)N[C@@H](CCC(N)=O)C(=O)N[C@H](CCC(N)=O)C(=O)NC(C)(C)C(=O)NC(C)(C)C(=O)N[C@@H](CCC(N)=O)C(=O)N[C@H](CC(C)C)C(=O)N[C@H](CO)CC(C)C` (some centres undefined) was tested. Which growth did it give?
Its growth is -19.1% (active) and 54.4% (inactive).

`C[C@@H]1C[C@H]2C(=O)O[C@@H](C)C(NC(=O)[C@H](Cc3cc(F)cc(F)c3)NC(=O)Nc3ccc(OS(=O)(=O)F)cc3)C(=O)N3CCC[C@H]3C(=O)N3CCO[C@H](C)[C@H]3C(=O)N[C@@H](CO)C(=O)N2C1` (some centres undefined) was tested. Which growth did it give?
Its growth is 23.5% (inactive).

For `CC1=C(CN(O)C(N)=O)C2=C(C)C3(CC3)[C@](C)(O)C(=O)C2=C1`, which growth is on record?
The growth was 14.4% (inactive).

Which growth does the source give for `COc1cc(C)c(-c2ccc(OC)c(=O)cc2C)c(OC)c1OC` here?
Its growth is 30.8% (inactive) and 86.1% (inactive).

With `CC1=C[C@H]2O[C@@H]3C[C@@H](O)[C@](C)([C@@]2(C)CC1)[C@@]31CO1` as the compound, how does the growth read?
The growth was 44.5% (inactive).
